This is an account of results in PubChem BioAssay (NCATS).

Inconclusive results are not listed. Entries that show only a call come without a potency. Active and inactive are the calls of the source. The call rests on the fitted dose curve; in most records, active means well fitted inhibition curve with a large enough effect; inconclusive means small, poorly fitted or top-dose-only effect; inactive means flat fitted curve, though single readings scatter. Where a SMILES comes first, the peptide text is derived from it. The star is where a group is joined. AMC = Cc1cc(=O)oc2cc(N*)ccc12; Cbz = O=C(OCc1ccccc1)*

A short description of the assay: P-glycoprotein substrates identified in KB-8-5-11 adenocarcinoma cell line, qHTS therapeutic library screen (AID 1346987). Further: nearly all actives have a fitted effect of over 65% in size. As to conditions: KB-8-5-11 (P-gp overexpressing) viability, CellTiter-Glo, 72 h; series mostly up to 44.5 µM. An outline of the steps:
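KB-8-5-11: colchicine-selected sub-line of KB-3-1 over-expressing P-gp; assay medium lacked colchicine. 72 h drug exposure at 37 degree C, CellTiter-Glo.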
Consider `C=CC(C)(O)CC/C=C(\C)COC1O[C@H](CO)[C@@H](O)[C@H](O)[C@H]1O` (some centres undefined), for which the Potency entry is “inactive”.
As to `COc1cc(C(=O)OC[C@@]2(O)CO[C@@H](O[C@H]3[C@H](Oc4ccc(O)cc4)O[C@H](CO)[C@@H](O)[C@@H]3O)[C@@H]2O)cc(OC)c1O`, the Potency result was “inactive”.
On to `C[C@]12CCC[C@](C)(C(=O)O)C1[C@@H](O)[C@@H](O)C13CC(CCC12)C(CO)(O[C@@H]1O[C@H](CO)[C@@H](O)[C@H](O)[C@H]1O)C3` (some centres undefined), for which the Potency entry was “inactive”.
`C[C@@H]1C(=O)O[C@H]2[C@H]1CC[C@@]1(C)C(=O)C=C[C@@](C)(O)[C@H]21`: the Potency result was “inactive”.
Consider `CC1(C(=O)O)CCCC2(C)C3CC4C5CC3(CCC12)CC45C` (centres undefined), for which the Potency entry is “inactive”.
Same read-out and setting: in the case of `CC(=O)NCC1CN(c2ccc(-c3ccc(CNCc4cn[nH]n4)cc3)c(F)c2)C(=O)O1` (centres undefined) it was “inactive”.
On the same count and under the same terms, under `C=Cc1ccc(O[C@@H]2O[C@H](CO[C@@H]3O[C@@H](C)[C@H](O)[C@@H](O)[C@H]3O)[C@@H](O)[C@H](O)[C@H]2O)cc1` stands “inactive”.
For the compound `COc1cccc(C)c1C(=O)O[C@@H]1C[C@H](O[C@H]2[C@H](O)C[C@H](O[C@@H]3CCC[C@H]4[C@H]3C=C[C@@H]3CCCC/C=C/[C@H]5C=C(C(=O)O)[C@@H](C)C[C@@]56OC(=O)C(=C6O)OC(=O)[C@@]34C)O[C@@H]2C)O[C@H](C)[C@H]1O`, the outcome is “inactive [at 9.29 µM]”.
Take `CC(=O)OCC(Cc1ccccc1)NC(=O)C(Cc1ccccc1)NC(=O)c1ccccc1` (centres undefined): the Potency entry is “inactive”.
On to `Cc1cc(O[C@@H]2O[C@H](COC(=O)CC(=O)O)[C@@H](O)[C@H](O)[C@H]2O)c(C(C)C)cc1O`, for which the Potency entry was “inactive”.
Turning to `CC1=C2C3OC(=O)C(C)C3(O)CCC2(C)CCC1` (centres undefined), the Potency result was “inactive”.
Consider `c1cc(-c2cc(C3CCNCC3)[nH]n2)ccn1`, for which the Potency result is “inactive”.
Turning to `C=C1CCC2[C@@](C)(C(=O)O)CCC[C@@]2(C)[C@@H]1CCc1ccoc1` (some centres undefined), the Potency result is “inactive”.
`C/C=C1/[C@H](O[C@@H]2O[C@H](CO)[C@@H](O)[C@H](O)[C@H]2O)OC=C(C(=O)OC)[C@H]1CC(=O)OCCc1ccc(O)c(O)c1`: the Potency result was “inactive”.
On the same count and under the same terms, in the case of `CC1CCC2C(C(=O)O)=CC3(O)CC(C)(C)CC123` (centres undefined) it was “inactive”.
With `Nc1c(-c2ccccc2)nc(Cl)c2c(O)n[nH]c(=O)c12`, the Potency entry is “inactive”.
Same read-out and setting: under `C[C@]1(OC(=O)/C=C/c2ccc(O)cc2)C[C@@H](O)[C@]2(O)C=CO[C@@H](O[C@@H]3O[C@H](CO)[C@@H](O)[C@H](O)[C@H]3O)C12` (some centres undefined) stands “inactive”; under `CC1(C)C[C@H]2C=C(C=O)[C@]3(C(=O)O)C[C@]3(C)[C@H]2C1`, “inactive”; under `C=C1CCC[C@]2(C)CC[C@@](O)(C(=C)C(=O)O)C[C@@H]12`, “inactive”.
With `CC(/C=C/C=C(\C)C(=O)O[C@@H]1O[C@H](CO[C@@H]2O[C@H](CO)[C@@H](O)[C@H](O)[C@H]2O)[C@@H](O)[C@H](O)[C@H]1O)=C\C=C\C=C(C)\C=C\C=C(/C)C(=O)O[C@@H]1C[C@](O)(C(=O)O)C[C@@H](O)[C@H]1OC(=O)/C=C/c1ccc(O)c(O)c1`, the activity change, negative = cytotoxicity was 3.01% [at 9.29 µM] (inactive).
Consider `CC(C)c1ccc2c(c1)C(O)CC1C(C)(CO)CCCC21C` (centres undefined), for which the Potency entry is “inactive”.
`CC1OC(OC2C(OC3C(O[C@H]4CC[C@@]5(C)C(CC[C@]6(C)C5CC=C5C7CC(C)(C)CC(O)[C@]7(C)CC[C@]56C)C4(C)C)OC(C(=O)O)C(O)C3O)OCC(O)C2O)C(O)C(O)C1O` (some centres undefined): the outcome was “inactive [at 9.29 µM]”.
As to `Cc1cc(=O)oc2cc(NC(=O)[C@H](CCC(=O)O)NC(=O)[C@H](CC(C)C)NC(=O)[C@H](CC(C)C)NC(=O)OCc3ccccc3)ccc12` (Cbz-Leu-Leu-Glu-{AMC}), the Potency result was “inactive”.
In the case of `C=C1CCC2C(C)(C)CC(O)CC2(C)C1CCC(C)CCOC(=O)CCC(=O)O` (centres undefined), the Potency result was “inactive”.
Consider `CC1=CCC[C@@H]2[C@](CCc3ccoc3)(C(=O)O)[C@H](C)CC[C@@]12C`, for which the Potency result was “inactive”.
Turning to `COc1ccc2c(c1)C=C1Cn3c-2c(C2CCCCC2)c2ccc(cc23)C(=O)NS(=O)(=O)N(C)CCOCCN(C)C1=O`, the Potency entry was “inactive”.
Take `CC(=O)O[C@H]1C[C@@]2(C)[C@@H](CC[C@H]3[C@@]4(C)C=CC(=O)[C@@H](C)[C@@H]4[C@H](OC(C)=O)C(=O)[C@@]32C)/C1=C(\CCC=C(C)C)C(=O)O`: the Potency result is “inactive”.
On to `CCCCC(=O)N1c2ccccc2NC2=C(C(=O)CCC2)C1c1ccccc1Cl` (centres undefined), for which the Potency entry was “inactive”.
Regarding `CC(=O)OC1C(C)C2C(OC3OC(CO)C(O)C(O)C3O)OC=C(C(=O)O)C2C1OC(=O)c1ccccc1` (centres undefined), the Potency entry is “inactive”.
